Common to all, as to assay: log2 fold change, soluble protein after heating vs DMSO (PISA); higher = thermal stabilisation; K562 cells, 10 uM, 30 min; active = over 0.2 and 3.5 SD of the protein, either way, in both replicates (recomputed)
Compound in assay [1]: CS(=O)(=O)c1ccc(-c2cnc(N)c(C(=O)Nc3ccccc3)n2)cc1
The procedure, abridged:
(§1)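 Soluble protein was defined as the supernatant after 21,000xg for 90 min. It came from K562 cells at 2×10^6 cells/mL given 10 μM compound for 30 min, heated in aliquots for 3 min across 48°C-58°C, pooled, and extracted in PBS with 0.5% NP-40 at 4°C, and was quantified by TMTpro 16plex LC-MS/MS with equalised channel sums. Thermal stability against control samples, from duplicates, is reported as log2 fold change.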

Compound in assay [2]: C[C@@H](Oc1cc(-c2cnn(C3CCNCC3)c2)cnc1N)c1c(Cl)ccc(F)c1Cl [crizotinib]
The procedure, abridged: as §1

Compound in assay [3]: C[C@@H]1COCCN1C2=NC(=NC(=C2)C3(CC3)S(=O)(=O)C)C4=C5C=CNC5=CC=C4
A digest of the protocol:
as §1

Compound in assay [4]: C[C@H](C1=CC=C(C=C1)C(=O)NC2=C3C=CNC3=NC=C2)N
A digest of the protocol:
as §1

Compound in assay [5]: C[C@H](Nc1ncnc2nc[nH]c12)c1cc2cccc(Cl)c2c(=O)n1-c1ccccc1 [duvelisib]
A digest of the protocol:
as §1

Compound in assay [6]: Cc1cc(Nc2cc(CN3CCOCC3)c3nc(C)c(Cc4ccc(Cl)cc4F)n3n2)n[nH]1 [gandotinib]
The procedure, abridged: as §1

Compound in assay [7]: Cc1cc(Nc2cc(N3CCN(C)CC3)nc(Sc3ccc(NC(=O)C4CC4)cc3)n2)n[nH]1 [tozasertib]
A digest of the protocol: as §1

Compound in assay [8]: Cc1cc(SCc2sc(-c3ccc(C(F)(F)F)cc3)nc2C)ccc1OCC(=O)O
A digest of the protocol: as §1

Compound in assay [9]: Cc1ccc(-n2nc(C(C)(C)C)cc2NC(=O)Nc2ccc(OCCN3CCOCC3)c3ccccc23)cc1 [doramapimod]
The procedure, abridged: as §1

Compound in assay [10]: Cc1ccc(C(=O)N(CCCN)[C@@H](c2nc3cc(Cl)ccc3c(=O)n2Cc2ccccc2)C(C)C)cc1 [ispinesib]
A digest of the protocol:
as §1

Targets with a hit are over-represented here; the source holds about 7,900 in all. About 0.6% of all pairs of compound and target were hits. Values without a mark were called inactive.

UniProt Q9BV86, sequence (Q9BV86 whole entry, looked up): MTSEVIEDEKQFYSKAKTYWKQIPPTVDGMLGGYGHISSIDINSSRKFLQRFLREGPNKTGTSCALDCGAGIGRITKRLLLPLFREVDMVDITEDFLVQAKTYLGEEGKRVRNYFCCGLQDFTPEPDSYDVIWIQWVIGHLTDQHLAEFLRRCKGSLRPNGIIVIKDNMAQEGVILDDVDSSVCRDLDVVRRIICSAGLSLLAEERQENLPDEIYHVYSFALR
UniProt Q9Y2A7, sequence (Q9Y2A7 whole entry, looked up): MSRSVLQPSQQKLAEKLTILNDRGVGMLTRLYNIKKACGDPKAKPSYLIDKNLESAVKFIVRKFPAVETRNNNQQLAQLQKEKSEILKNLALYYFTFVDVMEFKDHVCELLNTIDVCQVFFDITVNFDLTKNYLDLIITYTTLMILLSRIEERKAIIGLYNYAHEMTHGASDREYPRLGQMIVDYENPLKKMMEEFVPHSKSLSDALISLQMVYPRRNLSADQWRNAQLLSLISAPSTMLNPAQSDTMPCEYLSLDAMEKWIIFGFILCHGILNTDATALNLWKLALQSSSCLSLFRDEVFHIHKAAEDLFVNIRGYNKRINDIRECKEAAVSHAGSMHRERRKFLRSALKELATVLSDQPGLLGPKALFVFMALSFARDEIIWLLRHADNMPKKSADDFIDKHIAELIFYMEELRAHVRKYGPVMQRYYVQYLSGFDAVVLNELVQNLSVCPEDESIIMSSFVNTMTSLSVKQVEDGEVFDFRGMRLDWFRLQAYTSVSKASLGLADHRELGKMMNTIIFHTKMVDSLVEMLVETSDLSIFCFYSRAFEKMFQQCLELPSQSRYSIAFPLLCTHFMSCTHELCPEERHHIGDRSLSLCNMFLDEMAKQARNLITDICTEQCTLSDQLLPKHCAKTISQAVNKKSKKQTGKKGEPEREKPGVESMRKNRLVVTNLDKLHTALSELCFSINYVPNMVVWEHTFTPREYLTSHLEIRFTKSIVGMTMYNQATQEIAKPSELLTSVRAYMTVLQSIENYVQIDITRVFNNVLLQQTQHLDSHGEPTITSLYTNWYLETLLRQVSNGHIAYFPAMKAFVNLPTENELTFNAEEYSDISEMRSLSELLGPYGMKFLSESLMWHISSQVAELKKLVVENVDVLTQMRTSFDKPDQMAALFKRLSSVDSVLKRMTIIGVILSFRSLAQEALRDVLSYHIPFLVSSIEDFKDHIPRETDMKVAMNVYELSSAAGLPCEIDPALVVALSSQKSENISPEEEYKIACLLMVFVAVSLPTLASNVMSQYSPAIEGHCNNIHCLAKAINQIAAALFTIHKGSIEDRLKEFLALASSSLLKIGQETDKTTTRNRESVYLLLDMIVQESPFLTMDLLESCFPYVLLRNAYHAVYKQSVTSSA
UniProt P00846, sequence (P00846 whole entry, looked up): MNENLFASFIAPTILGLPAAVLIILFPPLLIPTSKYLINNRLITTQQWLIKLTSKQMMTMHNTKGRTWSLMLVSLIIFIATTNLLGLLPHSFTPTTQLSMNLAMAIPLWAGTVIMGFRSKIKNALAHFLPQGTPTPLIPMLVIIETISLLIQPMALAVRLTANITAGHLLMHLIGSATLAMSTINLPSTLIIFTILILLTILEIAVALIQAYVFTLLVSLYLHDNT
UniProt Q92621, sequence (Q92621 whole entry, looked up): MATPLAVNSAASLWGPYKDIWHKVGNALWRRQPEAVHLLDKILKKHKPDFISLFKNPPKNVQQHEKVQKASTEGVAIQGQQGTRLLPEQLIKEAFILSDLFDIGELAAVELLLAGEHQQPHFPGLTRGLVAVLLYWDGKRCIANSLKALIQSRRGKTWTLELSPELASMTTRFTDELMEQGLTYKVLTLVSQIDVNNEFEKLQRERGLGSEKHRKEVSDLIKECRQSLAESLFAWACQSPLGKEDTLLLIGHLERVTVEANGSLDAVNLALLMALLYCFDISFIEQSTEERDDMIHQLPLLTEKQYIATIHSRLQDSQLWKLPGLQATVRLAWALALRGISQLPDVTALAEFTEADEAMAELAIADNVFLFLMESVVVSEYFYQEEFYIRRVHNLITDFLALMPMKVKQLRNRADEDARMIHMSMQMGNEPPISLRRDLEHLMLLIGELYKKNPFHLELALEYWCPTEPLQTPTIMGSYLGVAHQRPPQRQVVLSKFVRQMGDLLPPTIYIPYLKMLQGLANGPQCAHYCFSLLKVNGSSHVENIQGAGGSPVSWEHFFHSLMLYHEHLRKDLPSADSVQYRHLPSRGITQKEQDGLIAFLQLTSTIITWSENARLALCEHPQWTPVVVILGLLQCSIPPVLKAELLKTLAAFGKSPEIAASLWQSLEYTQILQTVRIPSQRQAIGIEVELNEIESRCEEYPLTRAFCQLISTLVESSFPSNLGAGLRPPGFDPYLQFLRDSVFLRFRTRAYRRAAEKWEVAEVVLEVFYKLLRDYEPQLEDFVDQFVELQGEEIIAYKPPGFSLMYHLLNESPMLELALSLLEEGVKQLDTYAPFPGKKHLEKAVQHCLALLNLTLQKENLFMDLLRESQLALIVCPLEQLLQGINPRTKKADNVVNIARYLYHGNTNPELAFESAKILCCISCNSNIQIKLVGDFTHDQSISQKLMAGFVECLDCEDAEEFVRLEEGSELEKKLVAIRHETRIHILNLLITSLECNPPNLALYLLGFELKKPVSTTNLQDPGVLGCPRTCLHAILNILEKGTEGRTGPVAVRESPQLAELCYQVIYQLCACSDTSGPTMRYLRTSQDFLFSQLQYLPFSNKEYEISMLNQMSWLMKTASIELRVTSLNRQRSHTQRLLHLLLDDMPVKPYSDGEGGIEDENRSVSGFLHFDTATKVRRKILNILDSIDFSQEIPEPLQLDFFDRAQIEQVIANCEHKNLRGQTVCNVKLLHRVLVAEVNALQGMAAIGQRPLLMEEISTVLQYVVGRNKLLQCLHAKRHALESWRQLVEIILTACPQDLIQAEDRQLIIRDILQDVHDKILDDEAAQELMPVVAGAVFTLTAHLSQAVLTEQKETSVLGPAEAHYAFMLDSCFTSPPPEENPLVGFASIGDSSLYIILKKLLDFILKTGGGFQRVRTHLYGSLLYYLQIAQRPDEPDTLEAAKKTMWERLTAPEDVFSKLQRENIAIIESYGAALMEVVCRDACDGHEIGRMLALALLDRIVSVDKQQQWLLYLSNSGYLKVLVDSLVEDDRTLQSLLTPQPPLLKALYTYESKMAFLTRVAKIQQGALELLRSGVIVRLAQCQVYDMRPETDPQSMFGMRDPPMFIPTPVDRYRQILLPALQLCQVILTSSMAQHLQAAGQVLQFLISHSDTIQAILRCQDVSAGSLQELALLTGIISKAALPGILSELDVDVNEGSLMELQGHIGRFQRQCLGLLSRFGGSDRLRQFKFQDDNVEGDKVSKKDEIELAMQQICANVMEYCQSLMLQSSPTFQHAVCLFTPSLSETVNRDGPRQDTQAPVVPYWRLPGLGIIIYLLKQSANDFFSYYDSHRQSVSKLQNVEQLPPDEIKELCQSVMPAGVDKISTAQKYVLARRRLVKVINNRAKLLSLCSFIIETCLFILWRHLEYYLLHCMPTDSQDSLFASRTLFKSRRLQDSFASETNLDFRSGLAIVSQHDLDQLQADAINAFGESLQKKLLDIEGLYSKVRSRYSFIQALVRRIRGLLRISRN
UniProt Q96IV0, sequence (Q96IV0 whole entry, looked up): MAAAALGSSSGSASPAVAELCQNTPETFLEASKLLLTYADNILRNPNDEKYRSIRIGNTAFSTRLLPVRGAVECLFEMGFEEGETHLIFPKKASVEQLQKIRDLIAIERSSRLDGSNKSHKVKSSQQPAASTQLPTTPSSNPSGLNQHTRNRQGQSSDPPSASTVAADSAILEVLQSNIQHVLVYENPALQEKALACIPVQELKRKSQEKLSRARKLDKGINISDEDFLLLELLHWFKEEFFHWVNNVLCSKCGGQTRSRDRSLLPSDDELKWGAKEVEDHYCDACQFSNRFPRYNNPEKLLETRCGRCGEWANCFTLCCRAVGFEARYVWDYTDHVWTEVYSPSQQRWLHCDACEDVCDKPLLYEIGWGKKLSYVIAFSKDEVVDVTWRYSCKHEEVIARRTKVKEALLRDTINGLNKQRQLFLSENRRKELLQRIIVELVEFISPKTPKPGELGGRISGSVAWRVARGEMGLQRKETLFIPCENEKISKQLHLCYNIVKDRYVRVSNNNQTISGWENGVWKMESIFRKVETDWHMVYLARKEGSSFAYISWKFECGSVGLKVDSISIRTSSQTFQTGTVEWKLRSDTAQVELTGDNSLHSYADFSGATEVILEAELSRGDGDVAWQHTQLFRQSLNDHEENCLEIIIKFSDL
UniProt Q8N6M0, sequence (Q8N6M0 whole entry, looked up): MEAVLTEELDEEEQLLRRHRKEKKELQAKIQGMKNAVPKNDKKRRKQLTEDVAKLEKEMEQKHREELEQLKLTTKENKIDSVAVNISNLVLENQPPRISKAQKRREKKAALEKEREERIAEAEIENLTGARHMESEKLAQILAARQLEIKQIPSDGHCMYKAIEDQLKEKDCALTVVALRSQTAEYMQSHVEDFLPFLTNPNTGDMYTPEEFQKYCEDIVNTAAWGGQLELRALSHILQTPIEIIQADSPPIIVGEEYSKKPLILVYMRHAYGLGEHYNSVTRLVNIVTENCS
UniProt Q8N543, sequence (Q8N543 whole entry, looked up): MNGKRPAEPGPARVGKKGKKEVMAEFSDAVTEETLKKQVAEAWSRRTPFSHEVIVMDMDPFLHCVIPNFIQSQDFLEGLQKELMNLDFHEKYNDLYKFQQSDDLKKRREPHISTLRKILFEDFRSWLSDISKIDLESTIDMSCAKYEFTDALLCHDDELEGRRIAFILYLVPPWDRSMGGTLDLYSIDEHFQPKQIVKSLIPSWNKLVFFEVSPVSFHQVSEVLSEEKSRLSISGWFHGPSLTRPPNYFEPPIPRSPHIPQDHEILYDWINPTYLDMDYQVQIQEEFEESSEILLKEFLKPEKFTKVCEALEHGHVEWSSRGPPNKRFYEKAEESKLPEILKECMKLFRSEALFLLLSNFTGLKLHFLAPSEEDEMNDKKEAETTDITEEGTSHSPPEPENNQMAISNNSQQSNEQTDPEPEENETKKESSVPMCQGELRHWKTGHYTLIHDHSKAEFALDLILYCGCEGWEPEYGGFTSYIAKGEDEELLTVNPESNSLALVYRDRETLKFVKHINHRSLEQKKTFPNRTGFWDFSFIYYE

Regarding NQO1 (UniProt P15559), the log2 fold change was 0.055 in assay [1]; -0.004 in [2]; 0.069 in [3]; -0.06 in [4]; 0.165 in assay [5]; -0.062 in [6]. For the same target, the log2 fold change was 0.011 in [7], 0.152 in [8], -0.008 in assay [9] and 0.05 in [10].

Regarding NGLY1 (UniProt Q96IV0), the log2 fold change was 0.017 in [1]; -0.079 in [2]; -0.01 in assay [3]; 0.093 in assay [4]; 0.028 in assay [5]; -0.043 in assay [6]. The log2 fold change is 0.048 in assay [7], 0.032 in assay [8], 0.001 in assay [9] and -0.059 in assay [10].

On to OPA1 isoform 2 (UniProt O60313), for which the log2 fold change was 0.056 in assay [1]; -0.326 (active) in [2]; 0.048 in assay [3]; -0.003 in [4]; 0.034 in assay [5]; -0.063 in [6]. The log2 fold change was -0.075 in assay [7], 0.054 in assay [8], -0.031 in assay [9] and -0.337 (active) in [10].

Take MOV10 (UniProt Q9HCE1): the log2 fold change in assay [1] was -0.086; in assay [2], 0.032; in assay [3], -0.258; in assay [4], 0.254; in assay [5] it was -0.059; in [6] it was 0.239. The log2 fold change was 0.01 in [7], -0.023 in assay [8], 0.103 in assay [9] and -0.093 in assay [10].

NUP85 (UniProt Q9BW27): the log2 fold change is 0.022 in assay [1]; -0.007 in assay [2]; 0.049 in assay [3]; -0.088 in assay [4]; 0.033 in assay [5]; -0.107 in assay [6]. Further, the log2 fold change in assay [7] is 0.048; in assay [8], 0.026; in assay [9], -0.021; in assay [10] it was 0.015.

In the case of NELFB isoform 2 (UniProt Q8WX92), the log2 fold change in assay [1] is 0.059; in assay [2], 0.019; in [3], 0.087; in assay [4], -0.08; in [5], 0.088; in assay [6] it was -0.093. Besides, the log2 fold change was 0.033 in assay [7], 0.086 in assay [8], -0.087 in [9] and 0.042 in [10].

As to OTUD6B (UniProt Q8N6M0), the log2 fold change is 0.013 in assay [1]; -0.146 in [2]; 0.024 in assay [3]; 0 in assay [4]; -0.02 in assay [5]; -0.086 in assay [6]. In addition, the log2 fold change in assay [7] is 0.055; in [8] it was 0.122; in assay [9], 0.009; in assay [10] it was -0.165.

As to MRPS17 (UniProt Q9Y2R5), the log2 fold change was 0.038 in assay [1]; 0.034 in [2]; 0.097 in assay [3]; 0.076 in assay [4]; 0.012 in [5]; -0.06 in assay [6]. Also, the log2 fold change in [7] was -0.019; in assay [8], 0.166; in assay [9], 0.033; in assay [10], -0.345 (active).

On to MT-ATP6 (UniProt P00846), for which the log2 fold change was 0.041 in assay [1]; 0.355 in assay [2]; 0.225 in assay [3]; 0.135 in [4]; 0.153 in [5]; 0.143 in [6]. The log2 fold change is 0.045 in [7], -0.081 in [8], -0.038 in [9] and 0.076 in assay [10].

As for MRPL46 (UniProt Q9H2W6), the log2 fold change was 0.042 in [1]; 0.039 in [2]; -0.019 in [3]; 0.186 in assay [4]; -0.024 in [5]; 0.026 in assay [6]. The log2 fold change in [7] was -0.031; in assay [8], 0.054; in [9], 0.06; in [10], -0.157.

Consider NCKAP1 isoform 2 (UniProt Q9Y2A7), for which the log2 fold change in assay [1] is -0.021; in [2], -0.071; in assay [3] it was 0; in assay [4], -0.08; in assay [5] it was -0.006; in assay [6], -0.093. Further, the log2 fold change in assay [7] is -0.017; in [8], 0.031; in [9], -0.027; in assay [10] it was 0.034.

In the case of MORF4L2 (UniProt Q15014), the log2 fold change in assay [1] is -0.085; in [2], 0.013; in [3], -0.275 (active); in assay [4] it was 0.053; in [5], -0.201; in [6], 0.085. Also, the log2 fold change in assay [7] was -0.007; in assay [8], -0.012; in [9] it was 0.035; in [10], 0.011.

As for NUP205 (UniProt Q92621), the log2 fold change in [1] was 0.001; in [2] it was -0.054; in assay [3], 0.002; in [4], -0.019; in assay [5], 0.018; in [6], -0.17. Moreover, the log2 fold change in assay [7] was 0.025; in assay [8] it was 0.094; in assay [9], 0; in [10], -0.018.

In the case of NTMT1 (UniProt Q9BV86), the log2 fold change in assay [1] was 0.128; in [2], 0.039; in assay [3], 0.074; in [4], -0.029; in assay [5] it was 0.054; in assay [6] it was 0.093. Also, the log2 fold change in assay [7] was 0.067; in assay [8], 0.021; in assay [9], 0.071; in [10], 0.02.

For the target OGFOD1 (UniProt Q8N543), the log2 fold change in assay [1] was 0.034; in assay [2] it was -0.001; in [3] it was 0.042; in [4], 0.003; in [5] it was 0.046; in assay [6], -0.009. For the same target, the log2 fold change was -0.02 in assay [7], -0.021 in assay [8], -0.015 in assay [9] and -0.043 in assay [10].

These data come from the supplement of paper PMC10849652.
